Measurements published in PubChem BioAssay (EPA / NIEHS).
Several values for one entry are separate records, joined by “and”; a condition that tells them apart may be missing. Equal entries are not always repeated. Records with an inconclusive call do not appear. Where a structure was tested more than once in an assay, its records may differ in their call. Activity calls are given as the source filed them. The calls were made as follows: active = hit-call score of the fitted dose curve at least 0.9, where 1 is the maximum; inconclusive = response in the unintended direction; inactive = score below 0.9.

Assays:
[1] = target: human Acetylcholinesterase (AChE), ACHE (gene 43) (UniProt P22303); assay: NVS_ENZ_hAChE: NovaScreen (NVS) Enzymatic Assay for human Acetylcholinesterase (AChE) (AID 2283129)
How it was run: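 Cell-free colorimetric enzyme-activity assay; compounds read 0.33 hour after dosing, loss of signal vs DMSO baseline. Primary screen in duplicate at 25 uM single concentration, with active compounds retested in concentration series.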

rat CYP2B1, gene 24300 = assay: NVS_ADME_rCYP2B1: NovaScreen (NVS) CYP450-related Enzyme Activity (ADME) Assay for rat CYP2B1 (AID 2283117)
How it was run: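 Recombinant rat CYP2B1 with fluorogenic substrate, read at 0.75 h. Primary screen in duplicate at 10 uM; compounds meeting threshold (e.g., 30% inhibition) re-run in concentration-response up to 20 uM. Fitted against acetonitrile control.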

[2] = target: rat CYP2C11, Cyp2c11 (gene 29277) (UniProt P08683); assay: NVS_ADME_rCYP2C11: NovaScreen (NVS) CYP450-related Enzyme Activity (ADME) Assay for rat CYP2C11 (AID 2283118)
How it was run: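 Cell-free recombinant rat enzyme with fluorescent substrate; readout 0.33 h after dosing, loss of signal versus acetonitrile control. Initial duplicate single-point at 10 uM; actives rerun in concentration series.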

[3] = target: rat CYP2C12, Cyp2c12 (gene 25011) (UniProt P11510); assay: NVS_ADME_rCYP2C12: NovaScreen (NVS) CYP450-related Enzyme Activity (ADME) Assay for rat CYP2C12 (AID 2283119)
How it was run: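 Cell-free recombinant rat CYP2C12 activity read by fluorescence 0.5 h after dosing; loss of signal versus acetonitrile control. Primary screen in duplicate at 10 uM; actives then run in concentration-response format.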

rat CYP2C6, gene 293989 = assay: NVS_ADME_rCYP2C6: NovaScreen (NVS) CYP450-related Enzyme Activity (ADME) Assay for rat CYP2C6 (AID 2283120)
How it was run: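 Cell-free recombinant rat CYP2C6 with fluorogenic substrate, read by fluorescence 1 h after dosing; acetonitrile as negative control. Primary screen at 10 uM in duplicate, actives then in concentration-response up to 20 uM.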

[4] = target: rat CYP2C13, Cyp2c13 (gene 171521) (UniProt P20814); assay: NVS_ADME_rCYP2C13: NovaScreen (NVS) CYP450-related Enzyme Activity (ADME) Assay for rat CYP2C13 (AID 2283121)
How it was run: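 Recombinant rat CYP2C13 with fluorogenic substrate, 0.75 h cell-free incubation; primary screen in duplicate at 10 uM, actives followed in concentration series. Fluorescence loss relative to acetonitrile control indicates inhibition.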

rat CYP3A1, gene 25642 = assay: NVS_ADME_rCYP3A1: NovaScreen (NVS) CYP450-related Enzyme Activity (ADME) Assay for rat CYP3A1 (AID 2283126)
How it was run: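 Cell-free recombinant CYP assay with fluorescent substrate, read 0.5 h after dosing. Screened at 10 uM in duplicate, hits at up to 20 uM in concentration-response; loss of signal versus acetonitrile baseline.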

[5] = target: rat CYP3A2, Cyp3a2 (gene 266682) (UniProt P05183); assay: NVS_ADME_rCYP3A2: NovaScreen (NVS) CYP450-related Enzyme Activity (ADME) Assay for rat CYP3A2 (AID 2283128)
Description: NVS_ADME_rCYP3A2 is a biochemical, single-readout assay that uses extracted gene-proteins in a cell-free assay. Measurements were taken 0.5 hour after chemical dosing in a 96-well plate.NVS_ADME_rCYP3A2 is one of one assay component(s) measured or calculated from the NVS_ADME_rCYP3A2 assay. It is designed to make measurements of enzyme activity, a form of enzyme reporter, as detected with fluorescence intensity signals by Fluorescence technology.Data from the assay component NVS_ADME_rCYP3A2 was analyzed into 1 assay endpoint. This assay endpoint, NVS_ADME_rCYP3A2, was analyzed in the positive analysis fitting direction relative to Acetonitrile as the negative control and baseline of activity. Using a type of enzyme reporter, loss-of-signal activity can be used to understand changes in the enzymatic activity as they relate to the gene Cyp3a2. Furthermore, this assay endpoint can be referred to as a primary readout, because this assay has produced multiple assay endpoints where this one serves a enzymatic activity function. To generalize the intended target to other relatable targets, this assay endpoint is annotated to the cyp intended target family, where the subfamily is xenobiotic metabolism. […]

[6] = target: human AMP-activated Protein Kinase, alpha 1 (AMPKa1), PRKAA1 (gene 5562) (UniProt Q13131); assay: NVS_ENZ_hAMPKa1: NovaScreen (NVS) Enzymatic Assay for human AMP-activated Protein Kinase, alpha 1 (AMPKa1) (AID 2283130)
Description: NVS_ENZ_hAMPKa1 is a biochemical, single-readout assay that uses extracted gene-proteins in a cell-free assay. Measurements were taken 1 hour after chemical dosing in a 384-well plate.NVS_ENZ_hAMPKa1 is one of one assay component(s) measured or calculated from the NVS_ENZ_hAMPKa1 assay. It is designed to make measurements of enzyme activity, a form of enzyme reporter, as detected with fluorescence intensity signals by Fluorescence and electrophoretic mobility shift technology.Data from the assay component NVS_ENZ_hAMPKa1 was analyzed into 1 assay endpoint. This assay endpoint, NVS_ENZ_hAMPKa1, was analyzed in the positive analysis fitting direction relative to DMSO as the negative control and baseline of activity. Using a type of enzyme reporter, loss-of-signal activity can be used to understand changes in the enzymatic activity as they relate to the gene PRKAA1. Furthermore, this assay endpoint can be referred to as a primary readout, because this assay has produced multiple assay endpoints where this one serves a enzymatic activity function. To generalize the intended target to other relatable targets, this assay endpoint is annotated to the kinase intended target family, where the subfamily is serine/threonine kinase. […]

[7] = target: human Caspase 10 (CASP10), CASP10 (gene 843) (UniProt Q92851); assay: NVS_ENZ_hCASP10: NovaScreen (NVS) Enzymatic Assay for human Caspase 10 (CASP10) (AID 2283133)
Description: NVS_ENZ_hCASP10 is a biochemical, single-readout assay that uses extracted gene-proteins from E. coli in a cell-free assay. Measurements were taken 1 hour after chemical dosing in a 96-well plate.NVS_ENZ_hCASP10 is one of one assay component(s) measured or calculated from the NVS_ENZ_hCASP10 assay. It is designed to make measurements of enzyme activity, a form of enzyme reporter, as detected with fluorescence intensity signals by Fluorescence technology.Data from the assay component NVS_ENZ_hCASP10 was analyzed into 1 assay endpoint. This assay endpoint, NVS_ENZ_hCASP10, was analyzed in the positive analysis fitting direction relative to DMSO as the negative control and baseline of activity. Using a type of enzyme reporter, loss-of-signal activity can be used to understand changes in the enzymatic activity as they relate to the gene CASP10. Furthermore, this assay endpoint can be referred to as a primary readout, because this assay has produced multiple assay endpoints where this one serves a enzymatic activity function. To generalize the intended target to other relatable targets, this assay endpoint is annotated to the protease intended target family, where the subfamily is cysteine protease. […]

human Acetylcholinesterase (AChE), ACHE (gene 43), sequence (P22303 whole entry, looked up): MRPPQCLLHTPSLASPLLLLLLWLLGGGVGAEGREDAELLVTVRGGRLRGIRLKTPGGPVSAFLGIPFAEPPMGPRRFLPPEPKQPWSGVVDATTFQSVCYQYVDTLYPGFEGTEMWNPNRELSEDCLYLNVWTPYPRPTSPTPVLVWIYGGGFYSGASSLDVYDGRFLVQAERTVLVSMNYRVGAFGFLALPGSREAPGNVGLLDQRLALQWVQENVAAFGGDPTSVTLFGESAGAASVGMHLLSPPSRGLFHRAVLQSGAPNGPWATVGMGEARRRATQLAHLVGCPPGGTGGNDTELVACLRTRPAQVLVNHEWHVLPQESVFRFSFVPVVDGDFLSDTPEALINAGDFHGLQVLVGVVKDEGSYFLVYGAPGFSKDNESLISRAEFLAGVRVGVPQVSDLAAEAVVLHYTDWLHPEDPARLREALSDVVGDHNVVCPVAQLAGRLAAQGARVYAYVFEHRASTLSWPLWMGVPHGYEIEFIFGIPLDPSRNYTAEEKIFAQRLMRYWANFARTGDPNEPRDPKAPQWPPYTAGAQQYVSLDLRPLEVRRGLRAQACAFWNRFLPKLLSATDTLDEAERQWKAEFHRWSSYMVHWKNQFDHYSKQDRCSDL
rat CYP2C11, Cyp2c11 (gene 29277), sequence (P08683 whole entry, looked up): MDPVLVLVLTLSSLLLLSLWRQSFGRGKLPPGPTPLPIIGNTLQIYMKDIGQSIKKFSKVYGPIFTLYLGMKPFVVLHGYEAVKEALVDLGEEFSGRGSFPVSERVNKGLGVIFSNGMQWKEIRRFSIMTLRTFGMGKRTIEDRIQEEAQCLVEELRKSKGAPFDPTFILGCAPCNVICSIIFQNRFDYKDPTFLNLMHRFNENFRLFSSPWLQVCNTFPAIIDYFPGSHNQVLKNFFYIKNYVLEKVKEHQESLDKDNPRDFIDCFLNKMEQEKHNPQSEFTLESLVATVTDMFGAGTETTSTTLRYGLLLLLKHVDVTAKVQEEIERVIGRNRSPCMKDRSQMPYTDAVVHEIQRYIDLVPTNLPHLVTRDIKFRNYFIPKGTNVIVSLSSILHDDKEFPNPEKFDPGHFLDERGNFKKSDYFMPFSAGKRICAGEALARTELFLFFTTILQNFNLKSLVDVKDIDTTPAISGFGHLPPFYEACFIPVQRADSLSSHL
rat CYP3A2, Cyp3a2 (gene 266682), sequence (P05183 whole entry, looked up): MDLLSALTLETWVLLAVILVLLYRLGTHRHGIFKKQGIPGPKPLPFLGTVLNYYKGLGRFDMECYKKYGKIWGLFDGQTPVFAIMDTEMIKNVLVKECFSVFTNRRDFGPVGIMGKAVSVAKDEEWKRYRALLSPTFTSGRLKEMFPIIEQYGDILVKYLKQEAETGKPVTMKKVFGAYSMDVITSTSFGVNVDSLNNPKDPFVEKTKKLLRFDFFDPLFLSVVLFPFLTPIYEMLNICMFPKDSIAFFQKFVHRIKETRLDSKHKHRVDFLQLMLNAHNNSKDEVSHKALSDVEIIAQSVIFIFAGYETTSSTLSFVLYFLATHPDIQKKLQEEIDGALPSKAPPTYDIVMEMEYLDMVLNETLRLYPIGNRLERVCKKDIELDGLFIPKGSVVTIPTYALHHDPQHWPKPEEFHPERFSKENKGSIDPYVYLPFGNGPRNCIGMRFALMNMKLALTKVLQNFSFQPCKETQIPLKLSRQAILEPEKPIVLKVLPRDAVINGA
rat CYP2C13, Cyp2c13 (gene 171521), sequence (P20814 whole entry, looked up): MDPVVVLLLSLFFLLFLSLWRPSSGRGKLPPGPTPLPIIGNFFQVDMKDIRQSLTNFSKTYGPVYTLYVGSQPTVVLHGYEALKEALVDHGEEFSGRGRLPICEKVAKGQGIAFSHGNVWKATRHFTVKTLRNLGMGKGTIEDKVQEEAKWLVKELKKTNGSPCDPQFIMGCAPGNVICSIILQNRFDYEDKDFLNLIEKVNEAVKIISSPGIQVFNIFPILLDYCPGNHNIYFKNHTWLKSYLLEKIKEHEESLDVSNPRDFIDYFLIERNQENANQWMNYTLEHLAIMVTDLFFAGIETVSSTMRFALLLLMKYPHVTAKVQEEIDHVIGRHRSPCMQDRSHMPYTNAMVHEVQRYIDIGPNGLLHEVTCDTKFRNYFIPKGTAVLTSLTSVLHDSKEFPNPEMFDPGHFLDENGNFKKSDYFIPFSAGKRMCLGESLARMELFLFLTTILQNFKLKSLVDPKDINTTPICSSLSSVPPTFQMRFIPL
human AMP-activated Protein Kinase, alpha 1 (AMPKa1), PRKAA1 (gene 5562), sequence (Q13131 whole entry, looked up): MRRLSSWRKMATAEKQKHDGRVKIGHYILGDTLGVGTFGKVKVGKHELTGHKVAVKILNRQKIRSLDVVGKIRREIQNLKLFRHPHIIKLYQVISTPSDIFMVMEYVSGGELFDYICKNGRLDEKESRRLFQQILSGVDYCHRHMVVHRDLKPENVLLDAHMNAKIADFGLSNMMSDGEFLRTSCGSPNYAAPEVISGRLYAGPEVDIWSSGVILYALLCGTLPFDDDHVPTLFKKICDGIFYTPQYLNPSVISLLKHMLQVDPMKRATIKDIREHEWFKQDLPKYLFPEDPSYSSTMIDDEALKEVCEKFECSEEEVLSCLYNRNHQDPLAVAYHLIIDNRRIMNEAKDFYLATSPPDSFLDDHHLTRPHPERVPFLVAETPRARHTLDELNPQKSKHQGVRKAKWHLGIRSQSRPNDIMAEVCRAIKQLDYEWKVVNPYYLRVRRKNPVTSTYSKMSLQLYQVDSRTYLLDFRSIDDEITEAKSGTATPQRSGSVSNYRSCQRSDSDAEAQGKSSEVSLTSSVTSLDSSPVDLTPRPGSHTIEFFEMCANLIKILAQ
human Caspase 10 (CASP10), CASP10 (gene 843), sequence (Q92851 whole entry, looked up): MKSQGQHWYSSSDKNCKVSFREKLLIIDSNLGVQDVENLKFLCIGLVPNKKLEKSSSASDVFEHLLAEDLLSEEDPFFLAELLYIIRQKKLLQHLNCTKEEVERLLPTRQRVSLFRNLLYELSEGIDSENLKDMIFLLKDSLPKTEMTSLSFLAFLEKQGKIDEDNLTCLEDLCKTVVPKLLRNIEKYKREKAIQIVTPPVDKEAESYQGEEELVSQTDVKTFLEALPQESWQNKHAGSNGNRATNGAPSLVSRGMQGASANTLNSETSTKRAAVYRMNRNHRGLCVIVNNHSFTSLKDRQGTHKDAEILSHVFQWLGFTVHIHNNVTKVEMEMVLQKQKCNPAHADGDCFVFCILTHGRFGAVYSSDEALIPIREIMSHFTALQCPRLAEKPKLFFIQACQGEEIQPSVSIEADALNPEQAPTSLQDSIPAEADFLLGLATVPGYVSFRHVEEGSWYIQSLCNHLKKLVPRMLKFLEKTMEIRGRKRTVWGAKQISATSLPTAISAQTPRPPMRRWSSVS
rat CYP2C12, Cyp2c12 (gene 25011), sequence (P11510 whole entry, looked up): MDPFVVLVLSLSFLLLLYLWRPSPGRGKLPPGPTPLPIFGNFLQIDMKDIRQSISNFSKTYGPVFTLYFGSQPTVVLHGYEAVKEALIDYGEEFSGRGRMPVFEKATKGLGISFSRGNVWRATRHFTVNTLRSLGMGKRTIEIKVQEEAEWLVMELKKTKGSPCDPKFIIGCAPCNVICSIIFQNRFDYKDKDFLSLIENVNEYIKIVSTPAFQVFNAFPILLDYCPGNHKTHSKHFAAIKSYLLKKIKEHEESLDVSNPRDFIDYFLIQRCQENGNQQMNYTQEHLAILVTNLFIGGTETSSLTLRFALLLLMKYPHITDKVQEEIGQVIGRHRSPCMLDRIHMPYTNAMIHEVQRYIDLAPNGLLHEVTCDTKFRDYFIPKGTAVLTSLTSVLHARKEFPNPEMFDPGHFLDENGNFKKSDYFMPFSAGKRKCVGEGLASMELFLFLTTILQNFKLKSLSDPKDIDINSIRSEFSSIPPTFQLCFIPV

Compound: COc1cc(-c2ccc(N)c(OC)c2)ccc1N
- AC50 [1]: 13.8 µM (active)

Compound: CCN1CCC2(CC1)COc1cc3c(cc12)N(C(=O)c1ccc(-c2ccc(-c4nnc(C)o4)cc2C)cc1)CC3
- AC50 [1]: 4.69 µM (active)

Compound: Clc1ccc(C2(Cn3cncn3)CC(Br)CO2)c(Cl)c1 (stereo unspecified)
- AC50 (rat CYP2B1, gene 24300): 0.0411 µM (active)
- AC50 [2]: 1.59 µM (active)
- AC50 [3]: 11 µM (active)
- AC50 (rat CYP2C6, gene 293989): 4.68 µM (active)
- AC50 [4]: 1.87 µM (active)
- AC50 (rat CYP3A1, gene 25642): 721 nM (active)
- AC50 [5]: 1.91 µM (active)

Compound: CC(C)C1CCC(Cc2ccc(Cl)cc2)C1(O)Cn1cncn1 (stereo unspecified)
- AC50 (rat CYP2B1, gene 24300): 2.04 µM (active)

Compound: CC(C)(C)c1cc(O)ccc1O
- outcome [1]: inactive

Compound: COP(=S)(OC)Oc1ccc(Sc2ccc(OP(=S)(OC)OC)cc2)cc1
- AC50 [2]: 8.46 µM (active)
- AC50 (rat CYP2C6, gene 293989): 2.96 µM (active)
- AC50 (rat CYP3A1, gene 25642): 9920 nM (active)

Compound: Fc1ccc(C2(Cn3cncn3)OC2c2ccccc2Cl)cc1 (stereo unspecified)
- AC50 (rat CYP2B1, gene 24300): 3.09 µM (active)
- AC50 [2]: 0.974 µM (active)
- AC50 [4]: 0.377 µM (active)

Compound: CC(=O)[O][Hg][c]1ccccc1
- AC50 [1]: 40 µM (active)
- AC50 [6]: 14 µM (active)

Compound: O=C(O)C(F)(F)C(F)(F)C(F)(F)C(F)(F)C(F)(F)C(F)(F)C(F)(F)C(F)(F)C(F)(F)C(F)(F)F
- outcome [7]: inactive

Compound: O=C1C2(Cl)C3(Cl)C4(Cl)C(Cl)(Cl)C5(Cl)C3(Cl)C1(Cl)C5(Cl)C24Cl (stereo unspecified)
- AC50 (rat CYP2B1, gene 24300): 1.61 µM (active) and 5.98 µM (active)
- outcome (rat CYP2B1, gene 24300): inactive
- AC50 [2]: 193 nM (active) and 1.16 µM (active) and 250 nM (active)
- AC50 (rat CYP2C6, gene 293989): 7.93 µM (active) and 5.36 µM (active)
- AC50 (rat CYP3A1, gene 25642): 6.55 µM (active) and 3.69 µM (active)
- AC50 [5]: 3.98 µM (active) and 7.08 µM (active) and 1.19 µM (active)
